# Assay outcomes deposited in PubChem by National Center for Advancing Translational Sciences (NCATS).
# This is a sample that favours compounds with a hit; in the whole collection about 21% have one here.
# D3 ag = activates the human D3 dopamine receptor | P35462 | D3R DiscoveRx beta-arrestin cells, luminescence, 90 min | max activation, % | actives 0.58% (n = 410,000); in the data active means max activation above about 30%; further: 0% is about no effect
# Target sequence (P35462 whole entry, looked up): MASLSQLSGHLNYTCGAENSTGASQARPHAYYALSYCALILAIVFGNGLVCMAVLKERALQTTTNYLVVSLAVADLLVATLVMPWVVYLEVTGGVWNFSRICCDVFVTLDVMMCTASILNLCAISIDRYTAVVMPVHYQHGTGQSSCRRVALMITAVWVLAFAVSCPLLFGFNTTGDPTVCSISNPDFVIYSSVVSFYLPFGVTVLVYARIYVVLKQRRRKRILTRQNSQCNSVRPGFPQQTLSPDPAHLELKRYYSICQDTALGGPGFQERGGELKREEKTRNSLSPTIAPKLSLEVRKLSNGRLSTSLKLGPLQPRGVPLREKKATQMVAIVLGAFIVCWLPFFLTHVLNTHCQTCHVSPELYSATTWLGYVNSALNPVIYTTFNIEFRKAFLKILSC
#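 Agonist mode: compounds and dopamine controls were applied to plated cells for 90 min at 37 degrees C after an overnight attachment at 1500 cells/well. Luminescent read-out followed 30 - 60 minutes at room temperature with DiscoveRx detection reagent.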
# D3 antag = D3 dopamine receptor (human) antagonism; D3R cells, DiscoveRx beta-arrestin luminescence, antagonist mode; hits give low values; P35462; max response, negative = inhibition, %; actives 2.5% (n = 360,000); in the data active means max response below about -50%; inconclusive means no clear call, values can overlap the other calls; further: on the % scale 0 is the no-effect control and ±100 the full control effect
#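 Cells expressing the human receptor were seeded at 1500 cells/well, incubated overnight at 37 degrees C in 5% CO2, then exposed to library compounds with dopamine controls for 90 minutes at 37 degrees C before luminescent detection.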
# IL1B secr inh = inflammasome signaling inhibition, IL-1 beta readout. THP-1 LPS/ATP IL-1B secretion, AlphaLISA, 16 h; hits give low values. AID 743279. activity change, % at 57.5 µM. actives 4.7% (n = 360,000); in the data active means activity change below about -50%; inconclusive means mostly about -30% to -49%; further: on the % scale 0 is the no-effect control and ±100 the full control effect
#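 Secreted IL-1B measured by AlphaLISA bead assay after 16 h compound exposure of THP-1 cells; compounds (final up to 57.5 uM) added 1 h before LPS (250 ng/mL) and ATP (1.25 mM) stimulation; lower signal means less secretion.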
# ClpP mod = qHTS Assay for Activators of ClpP; ATP-dependent Clp protease proteolytic subunit (Bacillus subtilis (strain 168)), P80244; purified B. subtilis ClpP, FRET peptide cleavage, 20 min; Potency, µM (top dose mostly 57.5 µM), for inactives: top-dose activity change, negative = active; actives 1.9% (n = 340,000); active means well fitted falling curve with a large enough effect; inconclusive means small, poorly fitted or top-dose-only effect; inactive means no such curve, though single readings can be large or run the other way; further: potency means the concentration at half of the fitted maximal effect; the source files actives as falling curves though it sought activators and does not explain the sign; nearly all actives have a fitted effect of over 65% in size
# Target sequence (P80244 whole entry, looked up): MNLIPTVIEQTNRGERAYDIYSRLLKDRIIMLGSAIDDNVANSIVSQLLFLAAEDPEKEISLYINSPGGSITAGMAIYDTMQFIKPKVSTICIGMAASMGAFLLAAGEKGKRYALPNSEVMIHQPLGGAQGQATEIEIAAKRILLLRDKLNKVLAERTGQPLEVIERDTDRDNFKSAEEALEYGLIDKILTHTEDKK
#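 Buffer: 100 mM Tris/HCl pH8, 100 mM KCl, 0.05% low protease BSA, 2.5% glycerol, 0.01% Tween-20. ClpP 10 microg/mL final; 20 min RT; delta FRET normalized to ADEP and DMSO controls.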
# TDP1 cell noCPT = qHTS for Inhibitors of human tyrosyl-DNA phosphodiesterase 1 (TDP1): qHTS in cells in absence of CPT; DT40 Tdp1-/- hTDP1 cells, no CPT, ATP luminescence, 48 h; Potency, µM (highest dose often 46.2 µM), for the others: top-dose activity change, negative = growth inhibition, usual class: inhibitors; actives 15% (n = 420,000); AID 686978, 2013; further: potency means the concentration at half of the fitted maximal effect; on the % scale 0 is the no-effect control and ±100 the full control effect; nearly all actives have a fitted effect of over 55% in size
#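 Chicken DT40 Tdp1-/- cells complemented with human TDP1, screened without camptothecin (DMSO vehicle only), 400 cells/well. Compounds pin-transferred, cells incubated at 37 °C for at least 48 hr. Growth read as ATP-dependent luminescence (CellTiter-Glo, 30 min at RT).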
# DT40 TDP1 CPT = growth inhibition of DT40 Tdp1-/-;hTDP1 cells with camptothecin (screen for TDP1 inhibitors) | chicken DT40 Tdp1-/-;hTDP1 cells + 20 nM CPT, ATP luminescence, 48 h | Potency, µM (doses to about 46.2 µM), without a hit: top-dose activity change, negative = growth inhibition, hits mostly inhibitors | actives 12% (n = 420,000) | AID 686979; further: potency means the concentration at half of the fitted maximal effect; on the % scale 0 is the no-effect control and ±100 the full control effect; nearly all actives have a fitted effect of over 55% in size
#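 Chicken DT40 Tdp1-/- cells stably complemented with human TDP1 were seeded at 400 cells/well in medium containing 20 nM camptothecin, exposed to pin-transferred compounds, and grown at 37 °C for at least 48 hr. Viability was read as ATP luminescence.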
# * marks the source's active call; other numbers are inactive results; u = inconclusive; x = no result given; [ ] = another dose, or the depositor's remark. Unless noted, the call rests on the fitted dose curve; in most records, active means well fitted inhibition curve with a large enough effect; inconclusive means small, poorly fitted or top-dose-only effect; inactive means flat fitted curve, though single readings scatter.
SMILES,D3 ag,D3 antag,IL1B secr inh,ClpP mod,TDP1 cell noCPT,DT40 TDP1 CPT
CCOC(=O)c1cnc2ccc(OCC)cc2c1N1CCN(c2ccccc2)CC1,-0.9,-65.2*,-16.8,-6.8%,25.9µM*,20.6µM*
COC(=O)[C@@]1(Sc2ccc(C)cc2)CC(=O)N(c2ccc(Cl)cc2)[C@@H]1c1ccccc1,4.6,67.3,18.0,-2.0%,20.6µM*,u
CCSc1nc2sc3c(c2c(=O)n1CC)CC(C)(C)OC3,-3.7,39.2,-0.6,-3.7%,u,u
CCC1CN(C(=O)Nc2ccc(Br)cc2F)c2ccccc2S1 (configuration not stated),-13.8,x,x,0.4%,u,-18.7%
CC1(C)OC2CC3C4CCC5=CC(=O)C=C[C@@]5(C)[C@]4(F)C(O)C[C@@]3(C)[C@]2(C(=O)CO)O1 (some centres not stated),x,x,x,x,1.0%,0.7%
CC1CCCC(C)N1C(=O)COC(=O)c1cccnc1Cl (configuration not stated),-2.9,22.7,33.7,1.1%,3.2%,14.9%
CC(Oc1ccc2c3c(c(=O)oc2c1)CCCC3)C(=O)NCC(O)c1ccccc1 (configuration not stated),-7.7,12.7,-6.7,4.3%,u,-25.1%
CC(=O)Nc1ccc(-c2ccnc3c2CC(C)(C(=O)Nc2cccc(Oc4ccccc4)c2)O3)cc1 (configuration not stated),-19.4,-66.2*,-21.7,4.5%,16.4µM*,25.9µM*
COCCN(C(=S)Nc1ccc(OC)c(Cl)c1)C1CCN(C(C)=O)CC1,3.1,-25.7,-14.2,-0.8%,-11.1%,-9.4%
CCOC(=O)c1nn(-c2ccccc2)c(=O)cc1OCC(=O)Nc1cccc(OC)c1,2.0,4.7,18.7,2.9%,-17.3%,-14.8%
COc1ccc(N2CCN(C(=O)c3cn(C4CCCC4)c(=O)c4c3c3ccccc3n4C)CC2)cc1,-1.6,-11.1,-14.1,0.8%,16.4µM*,16.4µM*
COc1ccc(C(=O)C2CCCN(C3Cc4ccccc4C3)C2)c(OC)c1 (configuration not stated),-28.9,u,0.0,x,10.3µM*,20.6µM*
O=C(C[n+]1csc2ccccc21)c1ccc(I)cc1,x,x,x,1.7%,11.2µM*,u
CCCN1C(=O)c2[nH]nc(-c3ccccc3O)c2C1c1cccc(OCc2ccccc2)c1 (configuration not stated),7.4,x,x,0.7%,9.2µM*,20.6µM*
CC(=O)c1cccc(NC(=O)C2Cc3c(-c4ccco4)ccnc3O2)c1 (configuration not stated),3.2,3.5,0.0,-9.9%,16.4µM*,u
N#CCSc1nc2ccccc2c(=O)n1C1CCCCC1,0.2,8.2,9.7,x,u,-12.4%
COc1ccccc1C(=O)Nc1sc(C(=O)N2CCCC2)c(C)c1C#N,5.7,-2.1,-5.0,x,2.3%,3.7%
CC1CCCC(C)N1C(=O)CN1C(=O)NC2(CCOc3ccccc32)C1=O (configuration not stated),-4.8,6.3,23.9,x,-23.5%,13.7%
CC1CCN(C(=O)c2ccc(CSc3nc4ccncc4n3Cc3ccc(F)cc3)cc2)CC1,-0.6,10.1,-6.7,-6.1%,u,23.1µM*
CC(C)(C)c1ccc(Cn2c(=N)n(CC(O)c3ccco3)c3ccccc32)cc1 (configuration not stated),6.7,13.1,-67.4*,x,2.59µM*,2.59µM*
NC(=O)CN1CCN(c2cccc(Cl)c2)CC1,6.8,0.6,-8.2,x,-10.1%,0.1%
CC(C)NC1(C(N)=O)CCN(Cc2ccccc2)CC1,-12.2,5.6,9.0,x,20.8%,12.4%
Cc1ccc(CONC(=O)c2ccc(C)cc2)cc1,-1.6,3.4,-27.3,-1.2%,13.4%,-13.8%
COc1ccc(-c2nn(-c3ccccc3)cc2/C=N/Nc2ccc3ccccc3n2)cc1OC,0.1,22.4,-24.7,1.2%,4.11µM*,3.26µM*
Cc1cc2cc(CN(Cc3cccs3)S(=O)(=O)c3ccc4c(c3)OCCO4)c(=O)[nH]c2cc1C,1.3,3.0,-1.2,-12.0%,u,u
SMILES,D3 ag,D3 antag,IL1B secr inh,ClpP mod,TDP1 cell noCPT,DT40 TDP1 CPT
O=S(=O)(c1ccc2[nH]c3c(c2c1)CCCC3)N1CCN(c2cccc(C(F)(F)F)c2)CC1,3.4,x,x,u,u,u
O=C(CNc1cccc(C(F)(F)F)c1)N/N=C/c1cn(-c2ccccc2)nc1-c1ccccc1,-2.1,-15.5,u,-21.1%,u,16.4µM*
O=C(Cn1c(=O)n2nc(-c3cccc(F)c3)nc2c2ccccc21)N1CCN(c2ccccc2F)CC1,-13.6,x,x,1.1%,u,-11.8%
Brc1cc2c(cc1/C=N/Nc1nc(N3CCCC3)nc(N3CCOCC3)n1)OCO2,0.3,-11.4,u,-18.3%,16.4µM*,25.9µM*
COc1ccc(N2CCN(c3cc(C)c4ccc(C)cc4n3)CC2)cc1,-10.7,-4.2,-11.6,-28.1%,u,u
COC(=O)c1sccc1S(=O)(=O)N(CC(=O)NCc1ccccc1)c1ccccc1,0.2,x,x,-1.5%,u,-13.2%
Cc1nc2sc3c(c2c(=N)n1N)CC(C)(C)OC3,15.0,12.9,4.4,-11.5%,0.1%,-2.2%
Cc1ccc(Cl)cc1N1CCN(C(=O)c2cn(C3CCCCC3)c(=O)c3c2c2ccccc2n3C)CC1,2.6,x,x,-15.7%,18.4µM*,23.1µM*
COc1ccccc1NC(=O)OC(C)c1ccc(Cl)cc1 (configuration not stated),-0.3,-4.6,-14.7,x,-20.7%,19.5%
O=[N+]([O-])c1cc(/C=N/Nc2nc(N3CCCCC3)nc(N3CCCCC3)n2)ccc1O,6.9,-16.3,11.4,-1.0%,u,14.3%
Cc1ccc(NC2=CC(=O)CC(c3ccc(Cl)cc3)C2)cc1 (configuration not stated),-6.3,u,-14.2,u,11.6µM*,u
C[C@H]1CCCCO[C@H](CN(C)C(=O)Nc2ccc(F)cc2)[C@@H](C)CN([C@@H](C)CO)C(=O)c2cc(NC(=O)Nc3ccc4c(c3)OCO4)ccc2O1,9.7,34.9,-16.9,-7.6%,u,20.6µM*
COc1cccc(CN2CCCC(C(=O)c3ccc4c(c3)OCO4)C2)c1O (configuration not stated),-23.3,u,-23.9,-3.9%,-0.1%,-14.5%
